The structures appear in SMILES notation. Results filed as inconclusive are left out. Entries that show only a call come without a potency. Active and inactive are the calls of the source. Calls follow the shape of the dose curve; as a rule, active = well fitted inhibition curve with a large enough effect; inconclusive = small, poorly fitted or top-dose-only effect; inactive = no such curve, though single readings can be large or run the other way. Numbered stars: 1 amine (or outer) side, 2 acyl side, 3 side chain; on linkers, the order of the positions; unused ones are H or OH. Bridge positions count the residues as written; N and C are the ends. Square brackets hold non-standard residues; d marks the D form. Peptide text beside a SMILES is read from it. I, II: the chains in the order shown. Actinocin(9to1) = Cc1c2oc3c(C)ccc(C(=O)[*:1])c3nc-2c(C(=O)[*:2])c(N)c1=O; NMeV = CN[C@H](C(=O)O)C(C)C; Sar = CNCC(=O)O

The source of these data is PubChem BioAssay (NCATS).

In this experiment the target is Protein phosphatase 1D (Homo sapiens) (UniProt O15297). Nature of the experiment: RapidFire Mass Spectrometry qHTS Assay for Modulators of WT P53-Induced Phosphatase 1 (WIP1) (AID 1347424). The following applies: WIP1 dephosphorylation of phosphopeptide, RapidFire MS; series mostly up to 63 µM. An excerpt: Assay Provider (PI): Nathan Coussens Ph. D.
Protein phosphatase 1D (Homo sapiens), sequence (O15297 whole entry, looked up): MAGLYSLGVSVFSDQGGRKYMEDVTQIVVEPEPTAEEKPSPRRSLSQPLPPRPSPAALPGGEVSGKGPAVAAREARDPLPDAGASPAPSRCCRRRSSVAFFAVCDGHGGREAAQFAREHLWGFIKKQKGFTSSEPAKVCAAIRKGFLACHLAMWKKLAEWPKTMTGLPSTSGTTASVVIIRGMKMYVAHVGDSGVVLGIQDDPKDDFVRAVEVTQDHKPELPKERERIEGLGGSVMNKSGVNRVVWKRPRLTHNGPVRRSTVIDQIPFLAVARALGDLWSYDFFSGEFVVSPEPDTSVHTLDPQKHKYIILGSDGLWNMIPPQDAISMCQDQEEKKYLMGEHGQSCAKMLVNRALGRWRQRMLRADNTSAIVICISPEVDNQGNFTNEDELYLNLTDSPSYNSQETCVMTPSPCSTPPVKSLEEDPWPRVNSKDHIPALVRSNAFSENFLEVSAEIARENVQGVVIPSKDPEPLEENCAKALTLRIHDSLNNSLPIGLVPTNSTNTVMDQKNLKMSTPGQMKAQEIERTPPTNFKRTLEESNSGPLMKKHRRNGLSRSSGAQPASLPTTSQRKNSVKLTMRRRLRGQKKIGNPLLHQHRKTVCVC
National Center for Advancing Translational Sciences (NCATS), Rockville, MD
National Institute of Health (NIH), Bethesda, Maryland
WT P53-Induced Phosphatase 1 (WIP1) is a member of the magnesium-dependent serine/threonine protein phosphatase (PPM) family and is induced by P53 in response to DNA damage. In several human cancers, the WIP1 protein is overexpressed, which is generally associated with a worse prognosis. Although WIP1 is an attractive therapeutic target, no potent, selective, and bioactive small-molecule modulator with favorable pharmacokinetics has been reported. Phosphatase enzymes are among the most challenging targets for small molecules because of the difficulty of achieving both modulator selectivity and bioavailability. Another major obstacle has been the availability of robust and physiologically relevant phosphatase assays that are suitable for high-throughput screening.
Here, we describe two orthogonal biochemical WIP1 activity assays that utilize phosphopeptides from native WIP1 substrates. We optimized a RapidFire MS assay to quantify the enzymatically dephosphorylated peptide reaction product in a 384-well format. Additionally, a redshifted Rhodamine-PBP fluorescence assay was optimized in a 1,536-well format to enable real-time WIP1 activity measurements through the detection of the orthogonal reaction product, Pi. We validated these two optimized assays by quantitative high-throughput screening against the National Center for Advancing Translational Sciences (NCATS) Pharmaceutical Collection and used secondary assays to confirm and evaluate inhibitors identified in the primary screen.
SEQUENCE No. (e.g., 1, 2, 3, etc.); […] (e.g., Cells, Incubation, Reagent, etc.); VALUE; DESCRIPTION
1; Reagent; 50 uL; dispensed assay buffer: 0.1% formic acid in water (10 uL : 40 uL) solution in column 1
3; Library Compounds; 63 nL; library compounds in DMSO, columns 3-24
4; Control Compounds; 63 nL; DMSO in wells I-P, columns 1-2, GSK830371 (10 uM, final) in wells A-H, column 2
5; Time; 1 hr; incubation
6; Substrate; 2 uL; VEPPL-pS-QETFS (10 uM) in assay buffer, column 2-24
7; Time; 5 min; incubation
8; Reagent; 2 uL; 0.5% formic acid in water, columns 2-24
9; Reagent; 38 uL; VEPPL-S-QETF*S in 0.1% formic acid, columns 2-24
10; Detection; mass spec; RapidFire mass spectrometry
NOTES (numbers refer to sequence above)
1, 2, 6; dispensed reagent in White Nunc 384-well PP microplates (264573); assay buffer: 50 mM Tris-HCl pH 7.5, 30 mM MgCl2, 1 mM TCEP, 0.1 mM EGTA, 75 ug/mL BSA.
2, 6, 8, 9; Dispensed with BioRaptr (Beckman Coulter)
2, 6, 9; Final concentrations: 10 nM WIP1; 2 uM VEPPL-pS-QETFS; 1 uM VEFFL-S-QETF*S
3 & 4; Kalypsys Pintool transfer (Wako USA), Tip wash sequence: water, DMSO, methanol, 20 sec vacuum dry.
5 & 7; incubation at room temperature
10; RapidFire mass spectrometry read using the Agilent RapidFire 360 (Clausse, 2019)
Clausse V, et al. Physiologically relevant orthogonal assay for the discovery of small-molecule modulators of WIP1 […] in high-throughput screens. J Biol Chem. 2019, 294(46): 17654-17668. doi:10.1074/jbc.RA119.010201
(qHTS replaces the single test concentration by a dilution series.)
On to `CN(C)CC/C=C1\c2ccccc2Sc2ccc(Cl)cc21`, for which the Potency entry was “inactive”. Turning to `Cc1c(C)n(Cc2ccccc2)c2ccc(C(=O)OCCN(C)C)cc12`, the Potency result was “inactive”. With `C[C@H](CCC(=O)O)[C@H]1CC[C@H]2[C@@H]3C(=O)C[C@@H]4CC(=O)CC[C@]4(C)[C@H]3CC(=O)[C@]12C` the entry was “inactive”; with `CC(=O)[C@H]1CC[C@H]2[C@@H]3C[C@H](C)C4=CC(=O)CC[C@]4(C)[C@H]3[C@@H](O)C[C@]12C`, “inactive”.

With `Cc1c(C)n(CCN(C)C)c2ccc(C(=O)OCCN(C)C)cc12`, the Potency result is “inactive”. For `COc1cc2c(cc1OC)C(=O)C(CC1CCN(Cc3ccccc3)CC1)C2` (stereo not given) the value was “inactive”; for `CN1CCC[C@@H]1c1cccnc1`, “inactive”; for `CNCC[C@@H](Oc1ccccc1C)c1ccccc1`, “inactive”.

Regarding `COc1cc(/C=C/C(=O)O[C@H]2CC[C@]34C[C@]35CC[C@]3(C)[C@@H]([C@H](C)CCC=C(C)C)CC[C@@]3(C)[C@@H]5CC[C@H]4C2(C)C)ccc1O`, the Potency result was “inactive”. For the compound `Cc1c2oc3c(C)ccc(C(=O)N[C@@H]4C(=O)N[C@H](C(C)C)C(=O)N5CCC[C@H]5C(=O)N(C)CC(=O)N(C)[C@@H](C(C)C)C(=O)O[C@@H]4C)c3nc-2c(C(=O)N[C@@H]2C(=O)N[C@H](C(C)C)C(=O)N3CCC[C@H]3C(=O)N(C)CC(=O)N(C)[C@@H](C(C)C)C(=O)O[C@@H]2C)c(N)c1=O` (I: T[dV]P[Sar][NMeV] / II: T[dV]P[Sar][NMeV]; ester I:1-I:C, II:1-II:C; linker I:N-II:N via Actinocin(9to1)), the Potency result is “inactive”.

As to `CCOC(=O)/C=C(C)/C=C/C=C(C)/C=C/c1c(C)cc(OC)c(C)c1C`, the Potency result was “inactive”. As to `NC(=NCCCCCCN=C(N)/N=C(\N)Nc1ccc(Cl)cc1)/N=C(\N)Nc1ccc(Cl)cc1`, the Potency entry was “inactive”. For `CCCCCCCCCCCCCCCCOP(=O)([O-])OCC[N+](C)(C)C` the value was “inactive”. With `Cc1cc(O)c(C(C)C)cc1Cl` the entry was “inactive”. With `O=c1[nH]c(=O)n([C@H]2C[C@H](O)[C@@H](CO)O2)cc1C(F)(F)F` the entry was “inactive”; with `NC(=O)CC[C@@H]1NC(=O)[C@H](Cc2ccccc2)NC(=O)[C@H](Cc2ccc(O)cc2)NC(=O)CCSSC[C@@H](C(=O)N2CCC[C@H]2C(=O)N[C@@H](CCCN=C(N)N)C(=O)NCC(N)=O)NC(=O)[C@H](CC(N)=O)NC1=O`, “inactive”. Consider `C[n+]1c2cc(N)ccc2cc2ccc(N)cc21` (tested in a mixture with another compound), for which the Potency entry is “inactive”. For `NCCc1ccn[nH]1` the value was “inactive”. With `CCN(CCCCOC(=O)c1ccc(OC)c(OC)c1)C(C)Cc1ccc(OC)cc1` (stereo not given), the Potency result is “inactive”.

`CCCCOc1cc(C(=O)NCCN(CC)CC)c2ccccc2n1`: the Potency result was “inactive”.

`COc1cc2c(cc1OC)[C@@H]1CC(=O)[C@@H](CC(C)C)CN1CC2`: the Potency entry was “inactive”.

Turning to `C[C@@H](CN(C)C)CN1c2ccccc2Sc2ccccc21`, the Potency entry was “inactive”. With `OC(CCN1CCCCC1)(c1ccccc1)c1ccccc1` the entry was “inactive”; with `CC1=C(C(=O)O)N2C(=O)[C@@H](NC(=O)[C@H](N)c3ccc(O)cc3)[C@H]2SC1`, “inactive”. With `CCCCOc1ccc(OCCCN2CCOCC2)cc1` the entry was “inactive”. With `CCOC(=O)OC(C)OC1=C(C(=O)Nc2ccccn2)N(C)S(=O)(=O)c2ccccc21` (stereo not given) the entry was “inactive”; with `CC(C)NC[C@@H](O)COc1cccc2ccccc12`, “inactive”; with `CC(=O)O[C@]1(C(C)=O)CC[C@H]2[C@@H]3C[C@H](C)C4=CC(=O)CC[C@]4(C)[C@H]3CC[C@@]21C`, “inactive”. As for `NC[C@H]1O[C@H](O[C@H]2[C@H](O)[C@@H](O[C@H]3O[C@H](CO)[C@@H](O)[C@H](N)[C@H]3O)[C@H](N)C[C@@H]2N)[C@H](N)[C@@H](O)[C@@H]1O`, the Potency result is “inactive”.

Regarding `O=C1[C@H]2CCCC[C@H]2C(=O)N1CCCCN1CCN(c2nsc3ccccc23)CC1`, the Potency result is “inactive”. With `Cc1c(C(C)C)c(=O)n(-c2ccccc2)n1C` the entry was “inactive”; with `Cc1cc2c(cc1CC(=O)c1sccc1S(=O)(=O)Nc1onc(C)c1Cl)OCO2`, “inactive”. With `NCCC(O)(P(=O)(O)O)P(=O)(O)O` the entry was “inactive”. Take `COC1=CC(=O)C[C@@H](C)[C@]12Oc1c(Cl)c(OC)cc(OC)c1C2=O`: the Potency result is “inactive”.

On to `CCOc1ccc(Cc2nccc3cc(OCC)c(OCC)cc23)cc1OCC`, for which the Potency entry was “inactive”.

On to `NCCCC[C@H](N[C@@H](CCc1ccccc1)C(=O)O)C(=O)N1CCC[C@H]1C(=O)O`, for which the Potency entry is “inactive”. With `Nc1ccc(C(=O)Nc2ccccc2N)cc1` the entry was “inactive”. Take `CC(=O)N(O)CCCCCNC(=O)CCC(=O)N(O)CCCCCNC(=O)CCC(=O)N(O)CCCCCN`: the Potency entry is “inactive”. As to `CCCCC(=O)O[C@]1(C(=O)CO)CC[C@H]2[C@@H]3CCC4=CC(=O)CC[C@]4(C)[C@H]3[C@@H](O)C[C@@]21C`, the Potency result is “inactive”.

For the compound `Cc1cccn2c(=O)c(-c3nnn[nH]3)cnc12`, the Potency entry is “inactive”.
